Source: PubChem (University of Kansas High Throughput Screening Laboratory)
mHTT CaM bind: mutant huntingtin-calmodulin interaction inhibitors – biochemical, AlphaScreen, primary screen | AID 1671202, 2021 | AlphaScreen His-mHTT/GST-CaM binding, luminescence | 190,000 compounds, 3.6% hits | inhibition, % at 15 µM;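 also: 0% = both proteins with DMSO and 100% = one protein alone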
Target sequence (P42858 whole entry, looked up, stated change not applied): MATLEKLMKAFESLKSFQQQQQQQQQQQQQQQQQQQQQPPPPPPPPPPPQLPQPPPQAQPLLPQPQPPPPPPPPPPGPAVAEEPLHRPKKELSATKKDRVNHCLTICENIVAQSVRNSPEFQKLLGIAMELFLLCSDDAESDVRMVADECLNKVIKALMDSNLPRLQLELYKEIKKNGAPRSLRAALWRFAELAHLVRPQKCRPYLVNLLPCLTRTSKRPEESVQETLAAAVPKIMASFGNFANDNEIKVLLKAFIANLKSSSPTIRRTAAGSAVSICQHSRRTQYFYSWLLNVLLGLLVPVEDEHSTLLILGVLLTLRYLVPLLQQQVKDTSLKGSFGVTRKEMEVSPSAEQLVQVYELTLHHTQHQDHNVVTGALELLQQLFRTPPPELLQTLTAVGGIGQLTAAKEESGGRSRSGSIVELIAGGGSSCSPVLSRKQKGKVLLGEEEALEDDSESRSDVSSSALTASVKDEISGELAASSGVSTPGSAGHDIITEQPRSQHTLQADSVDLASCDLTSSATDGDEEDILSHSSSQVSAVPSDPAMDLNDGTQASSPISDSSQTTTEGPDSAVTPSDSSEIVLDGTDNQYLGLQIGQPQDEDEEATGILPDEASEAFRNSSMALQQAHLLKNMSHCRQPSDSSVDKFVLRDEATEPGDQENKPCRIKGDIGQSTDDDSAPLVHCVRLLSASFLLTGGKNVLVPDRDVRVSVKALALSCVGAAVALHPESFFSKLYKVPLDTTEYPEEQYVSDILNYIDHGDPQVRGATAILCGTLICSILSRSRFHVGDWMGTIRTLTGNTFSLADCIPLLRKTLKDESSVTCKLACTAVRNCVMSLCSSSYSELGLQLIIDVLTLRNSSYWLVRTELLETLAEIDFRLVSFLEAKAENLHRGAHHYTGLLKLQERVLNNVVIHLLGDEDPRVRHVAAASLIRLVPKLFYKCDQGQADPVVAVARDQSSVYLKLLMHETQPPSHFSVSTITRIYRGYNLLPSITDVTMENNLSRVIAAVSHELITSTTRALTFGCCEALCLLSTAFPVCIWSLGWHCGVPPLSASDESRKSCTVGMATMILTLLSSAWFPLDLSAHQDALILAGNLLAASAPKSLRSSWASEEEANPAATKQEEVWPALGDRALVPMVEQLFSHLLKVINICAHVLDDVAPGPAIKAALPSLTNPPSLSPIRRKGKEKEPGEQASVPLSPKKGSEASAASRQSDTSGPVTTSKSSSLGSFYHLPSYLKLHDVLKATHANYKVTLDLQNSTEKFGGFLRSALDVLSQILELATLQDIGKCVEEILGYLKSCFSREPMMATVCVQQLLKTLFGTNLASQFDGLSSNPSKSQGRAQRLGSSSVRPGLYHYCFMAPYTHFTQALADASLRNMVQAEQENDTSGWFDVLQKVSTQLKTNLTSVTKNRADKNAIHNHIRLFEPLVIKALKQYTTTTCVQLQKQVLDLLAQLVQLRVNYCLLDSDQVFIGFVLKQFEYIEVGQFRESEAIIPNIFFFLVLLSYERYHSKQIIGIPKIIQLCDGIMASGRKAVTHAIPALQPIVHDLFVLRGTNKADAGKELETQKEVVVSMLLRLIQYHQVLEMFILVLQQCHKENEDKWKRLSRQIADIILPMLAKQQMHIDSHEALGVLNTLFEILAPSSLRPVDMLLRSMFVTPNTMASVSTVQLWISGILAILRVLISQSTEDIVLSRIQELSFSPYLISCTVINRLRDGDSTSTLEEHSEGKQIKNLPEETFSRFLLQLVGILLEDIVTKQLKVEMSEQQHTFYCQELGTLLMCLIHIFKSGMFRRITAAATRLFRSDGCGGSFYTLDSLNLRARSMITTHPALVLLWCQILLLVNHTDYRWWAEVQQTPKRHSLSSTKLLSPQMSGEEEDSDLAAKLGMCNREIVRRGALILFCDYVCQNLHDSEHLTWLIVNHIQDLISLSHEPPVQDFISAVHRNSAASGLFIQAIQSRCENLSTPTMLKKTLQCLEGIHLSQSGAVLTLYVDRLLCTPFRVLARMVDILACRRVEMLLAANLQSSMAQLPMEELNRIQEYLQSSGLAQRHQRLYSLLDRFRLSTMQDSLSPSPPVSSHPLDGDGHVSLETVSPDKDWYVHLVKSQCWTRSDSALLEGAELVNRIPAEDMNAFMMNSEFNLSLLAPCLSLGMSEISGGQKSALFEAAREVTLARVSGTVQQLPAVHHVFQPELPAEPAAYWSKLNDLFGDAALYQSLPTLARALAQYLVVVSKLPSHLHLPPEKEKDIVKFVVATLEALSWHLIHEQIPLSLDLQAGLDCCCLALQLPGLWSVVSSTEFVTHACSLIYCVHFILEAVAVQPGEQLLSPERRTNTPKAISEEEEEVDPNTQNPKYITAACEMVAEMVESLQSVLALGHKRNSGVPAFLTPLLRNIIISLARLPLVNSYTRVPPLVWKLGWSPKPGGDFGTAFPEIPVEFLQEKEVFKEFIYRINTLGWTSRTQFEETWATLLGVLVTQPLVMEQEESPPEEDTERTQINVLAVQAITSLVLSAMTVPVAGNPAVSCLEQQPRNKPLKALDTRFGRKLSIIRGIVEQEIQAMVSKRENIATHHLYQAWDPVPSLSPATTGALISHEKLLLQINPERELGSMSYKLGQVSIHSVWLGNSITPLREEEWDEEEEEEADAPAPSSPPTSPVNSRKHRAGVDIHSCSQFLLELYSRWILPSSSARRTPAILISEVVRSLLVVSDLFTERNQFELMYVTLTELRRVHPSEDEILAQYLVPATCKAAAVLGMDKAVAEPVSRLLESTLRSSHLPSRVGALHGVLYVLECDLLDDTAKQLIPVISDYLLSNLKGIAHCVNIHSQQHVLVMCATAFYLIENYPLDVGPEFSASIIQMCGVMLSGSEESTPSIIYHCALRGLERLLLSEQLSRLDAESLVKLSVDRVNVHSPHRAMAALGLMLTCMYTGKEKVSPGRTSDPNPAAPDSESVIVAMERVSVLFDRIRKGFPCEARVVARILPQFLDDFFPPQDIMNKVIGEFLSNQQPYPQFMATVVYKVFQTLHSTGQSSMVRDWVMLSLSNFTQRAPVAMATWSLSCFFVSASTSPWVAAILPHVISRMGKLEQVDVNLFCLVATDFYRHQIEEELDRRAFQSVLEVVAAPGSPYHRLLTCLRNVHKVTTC
Pf apPOL block: Pf-apPOL inhibitors, biochemical, fluorescence; Plasmodium falciparum apicoplast DNA polymerase (apPOL); AID 1794808, 2022; Recombinant Pf-apPOL, molecular beacon fluorescence, 1.5 h; 210,000 compounds, 0.25% hits; inhibition, % at 10 µM
The depositor's hits bear a star; . = not tested or not shown. Only some compounds are listed: those with a hit (about 3.6% of all), similar ones and a draw of the others. Rule as the data show it: active = inhibition above about 50%; inactive = the rest.

SMILES | mHTT CaM bind | Pf apPOL block
CC1=NN(c2cc(C)nc(-c3ccccc3O)n2)C(=O)C1 | 56* | -12
COc1ccc(NC(NC(=O)c2cccs2)C(=O)c2ccccc2)cc1 (configuration not stated) | 40 | -1
COc1ccccc1NC(=O)CN1CCC2(CC1)N=C(c1ccc(Cl)cc1)C(=O)N2 | -8 | 0
Cc1ccc(N(C)S(=O)(=O)c2ccc3[nH]cc(C(=O)N4CCC(C)CC4)c(=O)c3c2)cc1C | 32 | -21
Cc1nc2cccnc2n1C1CCN(C(=O)Nc2ccc3c(c2)OCCO3)C1 (configuration not stated) | -3 | -4
CC(=O)c1cccc(NS(=O)(=O)c2ccc3[nH]c4c(c3c2)CCCCC4)c1 | 99* | -4
COc1ccc(CNC(=O)N(Cc2ccsc2)CC(F)(F)F)cc1OC | -7 | -4
O=C(Nc1nc2c(s1)CCCC2)c1ccc(-n2cccn2)nn1 | 3 | 0
O=C1N/C(=C\c2ccc(Br)s2)C(=O)N1Cc1ccc(Cl)cc1 | -4 | 11
COc1ccc(CNC(=O)C2CCN(CC3CCCCC3)CC2)cc1 | 4 | -5
CC1=C(C#N)C(=O)N(CCO)C(=O)/C1=C/c1ccc(-c2ccc3c(c2)COC3=O)o1 | 60* | -4
Cc1ccc(N=c2oc3ccc(Cl)cc3cc2C(=O)Nc2nccs2)cc1 | 1 | -1
Cc1c(C)n(CC(O)CNc2ccc(I)cc2)c2ccccc12 (configuration not stated) | 99* | 5
Cc1oc2c3c(ccc2c(=O)c1-c1ccccc1)OCN(CC1CCCO1)C3 (configuration not stated) | 0 | 1
CN(Cc1ccccc1)C(=O)c1cc2c(n1C)CCN(Cc1cccc(F)c1)C2 | 59* | -5
Cc1ccc(-c2ccc(CN3C(C(C)C)C(=O)N(Cc4cn(CCC5OCCO5)nn4)CCS3(=O)=O)cc2)c(C)c1 (configuration not stated) | 74* | -3
CCOc1ccc(C(=O)N2CCCC(C)(C(=O)NCc3ccccc3)C2)cc1 (configuration not stated) | -11 | 8
O=c1nc(/C=C/c2ccc(-c3ccccc3[N+](=O)[O-])o2)cc(C(F)(F)F)[nH]1 | 90* | 1
CC(C)C1N=C(c2ccc3c(c2)OCO3)CC(c2cc(Cl)ccc2O)N1 (configuration not stated) | 67* | -1
FC(F)(F)c1ccncc1-c1n[nH]c(=S)n1-c1ccc(Cl)cc1 | . | -7
O=C(CSC1CCCC1)N1CCC(c2nnc(-c3ccco3)o2)CC1 | 100* | 0
COc1ccc(/C=C2/C(=O)ON=C2C)cc1Cl | 12 | -5
COc1ccc(C(=O)N2CCc3c(c(C(=O)NCc4cccc(C)c4)nn3C)C2)cc1 | 10 | 0
O=C(NCc1ccccc1)c1ccc(NC(=O)N2CC3CCCN3c3ccccc32)cc1 (configuration not stated) | 19 | 2
Cc1ccccc1OCC(=O)O | -3 | 3
SMILES | mHTT CaM bind | Pf apPOL block
COc1cc(OC)c(NC(=O)C(Cl)Cl)cc1Cl | -2 | -8
Cc1ccc(S(=O)(=O)Nc2cccc(F)c2)cc1 | -7 | -1
O=C(OCc1cn([C@H]2CN(Cc3cccs3)[C@@H](c3ccc(Cl)cc3)C[C@@H]2O)nn1)c1ccccc1 | 100* | -6
O=C1CCN(Cc2ccccc2)CCN1[C@H](COc1ccccc1)Cc1ccccc1 | 86* | -2
COCCNC(=O)CSC1=Nc2ccccc2C2=NC(CC(=O)NCc3ccccc3)C(=O)N12 (configuration not stated) | 3 | -1
O=C(O)c1ccc2c(c1)C1C=CCC1C(c1cccc([N+](=O)[O-])c1)N2 (configuration not stated) | 85* | -2
c1ccc(-c2nnc3sc(C4CCCCC4)nn23)nc1 | 5 | .
COc1ccc(CN2CCc3nc(Nc4ccccc4OC)ncc3C2)c(OC)c1 | 44 | -1
Cc1ccc(C(=O)N2CCN(c3ccc(C)cc3)C(=O)C2C)cc1 (configuration not stated) | -6 | -3
Cc1nc2cc(NC(=O)c3ccc([N+](=O)[O-])cc3)ccc2s1 | 6 | 0
O=C1OCCN1C(=O)[C@H]1[C@H](c2ccccc2)C(c2ccccc2)=NN1c1ccccc1 | -54 | 2
COc1ccc(S(=O)(=O)NCc2ccc(CNS(=O)(=O)c3ccc(OC)cc3)cc2)cc1 | 59* | -2
CC(C)C(=O)N1CCN(c2ccccc2-c2ccccc2)C(=O)C1C (configuration not stated) | -2 | 0
CCCc1[nH]nc2c1C1(C(=O)N(CC(=O)O)c3ccccc31)C(C#N)=C(N)O2 (configuration not stated) | 6 | -5
Cc1cccc2nnc(N3CCN(C(=O)c4ccsc4)CC3)n12 | -2 | -3
COc1ccc(-n2nc3c(c2NC(=O)c2ccc(C(C)(C)C)cc2)CSC3)cc1 | 100* | 3
Cc1ccc(C2=NNC3(S2)C(=O)Nc2ccccc23)cc1 (configuration not stated) | 99* | 1
O=C(Nc1nc2ccc([N+](=O)[O-])cc2s1)c1cncc(Br)c1 | 1 | 0
O=C(CCc1ccccc1)N1CCN(Cc2ccsc2)CC1 | -19 | -6
Cc1cc(NS(=O)(=O)c2ccc(NC(=O)C3CC3)cc2)nc(C)n1 | -3 | -5
Cc1ccc(C)c(NC(=O)Cc2ccc(Br)cc2)c1 | 2 | 1
Cc1cccc(NS(=O)(=O)c2ccc(Cl)cc2)n1 | -2 | 0
C[C@H](c1ccccc1)N1C[C@@H](COCc2ccccc2)Oc2cc(N3CC[C@@H](N(C)C)C3)ccc2S1(=O)=O | 100* | -4
Cc1ccc(S(N)(=O)=O)cc1NC(=O)c1ccc(Br)o1 | -4 | 2
CN(CC(=O)N1CCc2ccccc21)S(=O)(=O)c1cccc2cnccc12 | 0 | 2
SMILES | mHTT CaM bind | Pf apPOL block
Cc1ccc(S(=O)(=O)CCC(=O)Nc2ncc(Br)s2)cc1 | 69* | 0
Cc1ccc(SC[C@H](Cc2ccccc2)N2CC[C@@H](C)CCC2=O)cc1 | -2 | -7
Cc1cc(C)c2c(N(C)C)nc(C(=O)NC3CCCC3)nc2n1 | 7 | 3
COc1cccc(C2=NC(C)(C)NC(c3cc(Br)ccc3O)C2)c1 (configuration not stated) | 100* | -4
COc1ccc(NC(=O)c2ccc(-c3ccc([N+](=O)[O-])cc3OC)o2)cc1Cl | 42 | -7
CCC1CN(C(=O)NCc2ccc(F)cc2)c2ccccc2O1 (configuration not stated) | -18 | -2
COc1ccc(CCNC(=O)CN2N=C(c3ccc(Cl)cc3)CCC2=O)cc1OC | 15 | -18
CCc1ccc(CN2CCc3nc(N4CCN(CC)CC4)ncc3C2)cc1 | 34 | 0
Cc1cc(N2CCN(C)CC2)nc2ccc(NC(=O)/C=C/c3cccc(Cl)c3)cc12 | 94* | -8
O=C1C(=Cc2ccc(Br)cc2)Oc2c1ccc(O)c2CN1CCCC1 | 34 | -61
